# Source: PubChem BioAssay (NCI)
# Compounds without any hit were thinned out: in the full panel of roughly 79,000, 15% have a hit. A number with no mark means an inactive call. The source made the active and inactive calls. Cut-off read from the data, not from the text of the source: active = growth inhibition above about 70%; inactive = the rest.
# Test: NCI Yeast Anticancer Drug Screen. Data for the mec2-1 strain (AID 157)
# Details: S. cerevisiae mec2-1 strain, active compounds read high
# Procedure: Growth inhibition of yeast strains with defined genetic alterations is measured as a screen for potential anti-cancer activity. Selected strains with alterations in DNA damage repair or cell cycle control were exposed to compounds and growth inhibition was measured relative to vehicle treated controls. The strain used in this assay is mec2-1
# [1] = at 5.0 µM (retest, dose inferred, filed as 0.5)
# [2] = at 50.0 µM (retest, dose inferred, filed as 5.0)
SMILES,growth inhibition (at 1.2 µM) [%],growth inhibition (at 3.7 µM) [%],growth inhibition [1] [%],growth inhibition (at 11.0 µM),growth inhibition (at 33.0 µM),growth inhibition [2],growth inhibition (at 50.0 µM),growth inhibition (at 100.0 µM)
NC1=NCC(c2ccc(Cl)cc2)O1 (stereo unspecified),1,-1,-51,3%,1%,10%,13.3%,44%
Oc1cccc2nc3ccccc3nc12,-48,-44,9,-33%,24%,47%,68.5%,94% (active)
COc1cccc2c1C(=O)c1c(O)c3c(c(O)c1C2=O)C[C@@](O)(/C(C)=N\O)C[C@@H]3OC1CC(N)C(O)C(C)O1 (stereo partly specified),-2,3,0,14%,27%,-14%,5.75%,38%
CSC(=Nc1ccccc1)N(c1ccccc1)c1nc(=[N+](C)C)ss1,2,9,26,80% (active),97% (active),99% (active),99.3% (active),99% (active)
O=C1CN2C(Cl)(Cl)C2(c2ccccc2)c2cc(Cl)ccc2N1CC1CC1 (stereo unspecified),,,29,,,93% (active),91.3% (active),
CC(Cc1ccccc1)N(C)Cc1ccc(-c2ccccc2)o1 (stereo unspecified),,,7,,,75% (active),34%,
CC1(C)C(=O)C=CC2(C)C1CC(O)C1(C)C2CCC2(C)C(c3ccoc3)OC(=O)C3OC321 (stereo unspecified),,,4,,,12%,86.5% (active),
